Source: PubChem BioAssay (several laboratories)
EBV LMP1 NFkB = EBV LMP1-driven NF-kappaB luciferase reporter inhibitors, primary screen, cell-based, luminescence, single point; LMP1-induced NF-kappaB luciferase reporter cells; inhibition, % at 12.5 µM; 350,000 compounds, 0.69% hits; AID 504558, 2011; in the data active = inhibition above about 41%
TWEAK Fn14 block = inhibitors of TWEAK-Fn14 signaling, primary screen, luciferase reporter cells, uHTS; TWEAK-stimulated Fn14 reporter cells, luciferase luminescence, 8 h; AID 1159606, 2016; inhibition, % at 10 µM; 360,000 compounds, 2% hits; in the data active = inhibition above about 50%
LGR2 inh = inhibitors of bursicon-induced LGR2 CRE-luciferase signal, primary screen, cell-based, HEK293, CRE-luciferase reporter, bursicon stimulation. AID 720647, 2013. 380,000 compounds, 0.35% hits. bursicon-stimulated, 4 h. inhibition, % at 9.99 µM. Drosophila bursicon receptor LGR2 (rickets);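 active = drop in luminescence signal, shown as inhibition above about 50% in the replicate tests, limit read from the data, passing the limit was not always enough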;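 also: agonist challenge used bursicon conditioned medium at about half maximal strength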
TROY NFkB inh = inhibitors of TROY-driven NF-kB signaling, primary screen, Q293 LMP1-TROYcd cells, NF-kB luciferase, uHTS. Q293 LMP1-TROYcd NF-kB luciferase reporter, 4 h. inhibition, % at 10 µM. 360,000 compounds, 0.98% hits;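 active = compounds whose plate-normalised and pattern-corrected inhibition of the luciferase reporter signal at the single screening dose is 50% or more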
EWS-Fli block = EWS/Fli-driven NR0B1 reporter inhibitors, primary screen, A673 cells, NR0B1 luciferase, luminescence, MLPCN library | viability-normalised | inhibition, % at 12.6 µM | 350,000 compounds, 0.67% hits | AID 651661, 2012;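 active = mean inhibition of at least 50% after viability correction, with every replicate also passing that limit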;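 also: firefly luciferase signal divided by Alamar Blue viability fluorescence both relative to DMSO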
A number is an active result; . = inactive; ? = inconclusive; / = no result given. Shown are actives, neighbours in structure and some others; about 2.6% of the full set was active somewhere.

SMILES | EBV LMP1 NFkB | TWEAK Fn14 block | LGR2 inh | TROY NFkB inh | EWS-Fli block
O=S(=O)(NC1c2cccc3cccc(c23)C1Sc1ncccn1)c1ccccc1 (stereo not drawn) | 61 | 108 | . | 91 | .
Cn1c(=NC(=O)c2ccco2)sc2ccccc21 | . | . | . | . | .
CC(C)NC(=O)Nc1ccc2c(c1)C(=O)N([C@H](C)CO)C[C@@H](C)[C@@H](CN(C)CC1CCCCC1)O2 | / | / | . | / | .
C[C@H](CO)N1C[C@H](C)[C@@H](CN(C)C)Oc2ccc(NS(=O)(=O)c3cn(C)cn3)cc2C1=O | / | / | . | / | .
Cc1ccoc1C(=O)Nc1ccc2ccccc2c1 | . | . | 60 | . | 51
C/C(=N\NC(=O)C(c1ccccc1)c1ccccc1)c1ccccn1 | . | 57 | . | . | /
COc1ccc(C(C(=O)NC2CCCC2)N(C(=O)c2ccoc2C)c2ccc(C)cc2)cc1 (stereo not drawn) | . | . | . | . | /
COc1cccc(NC(=O)N(C)C[C@@H]2Oc3cc(-c4cccc(C(=O)N(C)C)c4)ccc3S(=O)(=O)N([C@@H](C)CO)C[C@H]2C)c1 | / | / | . | / | .
O=c1cc(-c2ccc(O)cc2)oc2c1ccc1ccccc12 | . | . | . | 63 | .
C/C(=N\NC(=O)c1cc(-c2cccs2)nc2ccccc12)c1ccccn1 | 72 | . | / | . | .
CCC(=O)N(C1=C(NC)C(=O)c2ccccc2C1=O)C(C)C | . | 61 | . | . | .
COC(=O)Nc1sc2c(c1C(=O)NCc1ccco1)CCC2 | . | . | . | . | .
CCOc1ccc(C(=O)Nc2cc(C)on2)cc1 | . | . | / | . | /
CN(C)CCCNC(=O)C[C@H]1CC[C@H]2[C@H](COc3ccc(NC(=O)NC4CCCC4)cc3C(=O)N2C)O1 | / | / | . | / | .
CN1CCN(c2ccc(NC(=O)CSc3ccccc3)cc2F)CC1 | . | 53 | / | . | /
COc1cccc(N2CC(=O)Nc3c(oc4nc(-c5ccccc5)cc(C)c34)C2=O)c1 | . | . | . | 71 | .
CCSC1=N/C(=C\c2cccnc2)C(=O)N1c1ccccc1 | . | . | . | . | /
O=C(C[C@@H]1CC[C@H]2[C@@H](COC[C@@H](O)CN2C(=O)Cc2ccccc2)O1)NC1CCCC1 | / | / | . | / | .
COC(=O)c1ccc(CCc2cc(O)c(Br)cc2O)cc1 | . | 91.8 | . | . | .
O=C(OCc1ccccc1)N(CCCCN(CCCNCc1ccccc1)C(=O)OCc1ccccc1)CCCNCc1ccccc1 | . | 102.5 | . | . | ?
CCCC[C@H](CN[C@@H](CNC)[C@H](C)CC)NCCC12CCC(CC1)C2 | . | . | . | . | 57
COc1cc(CN2CCCC(N3CCN(c4ccccc4C)CC3)C2)cc(Cl)c1O (stereo not drawn) | 78 | . | . | . | .
COC(=O)C1=C(C)NC(=O)NC1c1ccc(N2CCC(c3ccccc3)=N2)cc1 (stereo not drawn) | . | . | . | 52 | .
COc1cc2[nH]c3c(N4CCN(c5ccc(Cl)cc5)CC4)ncnc3c2cc1OC | . | . | . | . | /
Cc1ccc(S(=O)(=O)N(C)C[C@@H]2OCCCC[C@@H](C)Oc3ccc(NS(=O)(=O)c4ccc(Cl)cc4)cc3C(=O)N([C@@H](C)CO)C[C@@H]2C)cc1 | / | / | . | / | .
SMILES | EBV LMP1 NFkB | TWEAK Fn14 block | LGR2 inh | TROY NFkB inh | EWS-Fli block
Cc1ccc(S(=O)(=O)N[C@H]2CC[C@H](CCNC(=O)C3CCCC3)O[C@H]2CO)cc1 | / | / | . | / | .
COc1cc(C(=S)N2CCOCC2)ccc1OC(=O)c1cc([N+](=O)[O-])cc([N+](=O)[O-])c1 | . | . | . | . | /
O=C(C1CC1)N1CC2(C1)[C@H](c1ccccc1)[C@H](CO)N2Cc1ccccc1F | / | / | . | / | .
Cc1ccc(OCCCCCCN2CCNCC2)c(Br)c1 | . | 57.7 | ? | . | .
CCc1ccc(C(=O)COC(=O)CNC(=O)C2CCCCC2)cc1 | . | 66 | . | 76 | .
COc1cccc(S(=O)(=O)N(C)C[C@@H]2OCc3cnnn3CCCC(=O)N([C@H](C)CO)C[C@H]2C)c1 | . | . | . | . | .
C[C@@H]1CN([C@@H](C)CO)C(=O)c2cc(NC(=O)Nc3cccc4ccccc34)ccc2O[C@@H]1CN(C)S(=O)(=O)c1ccccc1 | / | / | . | / | .
CC(=O)N1CCC(C(=O)Nc2ccccc2)(N(Cc2ccccc2)C(=O)c2cccnc2)CC1 | . | . | / | 51 | /
O=C(NCCc1ccccc1)c1coc(=O)c(Br)c1 | / | 78 | . | . | .
O=C(CSC1CC(=O)N(CC(c2ccccc2)c2ccccc2)C1=O)Nc1ccc(Cl)cc1 (stereo not drawn) | . | . | / | 51.2 | /
CCC(=O)N1[C@@H]2c3ccc(-c4ccccc4)c(=O)n3C[C@H]1[C@H](CO)[C@H]2C(=O)N1CCc2ccccc2C1 | / | / | . | / | .
CCC(C)(C)C1CCc2c(sc(NC(=O)c3ccoc3C)c2C(N)=O)C1 (stereo not drawn) | . | . | / | 63 | /
COc1ccc(CC(=O)N2CCOCC2)cc1 | . | 99 | / | . | /
C[C@@H]1CN([C@@H](C)CO)C(=O)c2cc(NC(=O)Nc3cccc4ccccc34)ccc2O[C@@H](C)CCCCO[C@H]1CN(C)CC1CCCCC1 | / | / | . | / | 90.7
Oc1c(N=NC(=S)Nc2ccccc2F)c2ccccc2n1Cc1cccc(Cl)c1 | 44 | . | . | . | .
O=C(N[C@@H]1CC[C@@H](CCNC(=O)C2CCCCC2)O[C@H]1CO)c1ccccn1 | / | / | . | / | .
Cn1c2ccc(F)cc2c2ncn(Cc3ccccn3)c(=O)c21 | . | . | / | . | .
COc1ccc(CN(C(=O)c2nsc(Cl)c2Cl)C(C(=O)NC2CCCCC2)c2ccc(OC)cc2)cc1 (stereo not drawn) | . | . | . | . | /
CS(=O)(=O)Nc1ccc2c(c1)[C@@H]1C[C@@H](CC(=O)NCc3ccccc3F)O[C@@H](CO)[C@@H]1O2 | / | / | . | / | .
C/C=C/c1cnc2c(c1)C(=O)N([C@@H](C)CO)C[C@@H](C)[C@H](CN(C)C(=O)NCCC)O2 | / | / | . | / | .
Cc1nn(-c2ccccc2)c(Cl)c1CN(C(=O)CCl)c1cccc2ccccc12 | . | 76.7 | . | . | .
COc1cc(C(=O)Nc2ccc3nc(N4CCN(C)CC4)cc(C)c3c2)cc(OC)c1OC | . | . | . | . | .
CCc1ccc(Nc2n[n+](-c3ccccc3)c(-c3ccc(N(CC)CC)cc3)s2)cc1 | . | . | . | . | .
CC(C)=CCc1cc(-c2oc3cc(O)cc(O)c3c(=O)c2O)ccc1O | . | . | . | . | .
O=C(C[C@H]1CC[C@@H](NC(=O)c2ccncc2)[C@H](CO)O1)NCc1ccncn1 | / | / | . | / | /
CC(C)(C)NC(=S)N1CCC(C(=O)c2ccc(Cl)cc2)CC1 | 42.5 | . | . | . | .
COc1ccc(NC(=O)c2ccccn2)cc1 | 52 | 84 | / | 57 | /
